Experimental findings from paper PMC4336329 (PLoS ONE, 2015) are described below.

In all, about 310,000 compounds went through this assay and about 14,000 (4.5%) showed an effect of 50% or more. The effect is printed as a negative number. The sample holds strong results, similar compounds and a random draw of the others, so the mix is not that of the screen.
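Note: peak tail current of the secondary pulse compared with the same well before compound.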

For the assay, the target named is human ether-à-go-go-related gene (hERG) potassium channel (human, UniProt Q12809). Put plainly: primary screen, population patch clamp on CHO cells stably expressing hERG; higher = less effect of the substance.
human ether-à-go-go-related gene (hERG) potassium channel, sequence (Q12809 whole entry, looked up): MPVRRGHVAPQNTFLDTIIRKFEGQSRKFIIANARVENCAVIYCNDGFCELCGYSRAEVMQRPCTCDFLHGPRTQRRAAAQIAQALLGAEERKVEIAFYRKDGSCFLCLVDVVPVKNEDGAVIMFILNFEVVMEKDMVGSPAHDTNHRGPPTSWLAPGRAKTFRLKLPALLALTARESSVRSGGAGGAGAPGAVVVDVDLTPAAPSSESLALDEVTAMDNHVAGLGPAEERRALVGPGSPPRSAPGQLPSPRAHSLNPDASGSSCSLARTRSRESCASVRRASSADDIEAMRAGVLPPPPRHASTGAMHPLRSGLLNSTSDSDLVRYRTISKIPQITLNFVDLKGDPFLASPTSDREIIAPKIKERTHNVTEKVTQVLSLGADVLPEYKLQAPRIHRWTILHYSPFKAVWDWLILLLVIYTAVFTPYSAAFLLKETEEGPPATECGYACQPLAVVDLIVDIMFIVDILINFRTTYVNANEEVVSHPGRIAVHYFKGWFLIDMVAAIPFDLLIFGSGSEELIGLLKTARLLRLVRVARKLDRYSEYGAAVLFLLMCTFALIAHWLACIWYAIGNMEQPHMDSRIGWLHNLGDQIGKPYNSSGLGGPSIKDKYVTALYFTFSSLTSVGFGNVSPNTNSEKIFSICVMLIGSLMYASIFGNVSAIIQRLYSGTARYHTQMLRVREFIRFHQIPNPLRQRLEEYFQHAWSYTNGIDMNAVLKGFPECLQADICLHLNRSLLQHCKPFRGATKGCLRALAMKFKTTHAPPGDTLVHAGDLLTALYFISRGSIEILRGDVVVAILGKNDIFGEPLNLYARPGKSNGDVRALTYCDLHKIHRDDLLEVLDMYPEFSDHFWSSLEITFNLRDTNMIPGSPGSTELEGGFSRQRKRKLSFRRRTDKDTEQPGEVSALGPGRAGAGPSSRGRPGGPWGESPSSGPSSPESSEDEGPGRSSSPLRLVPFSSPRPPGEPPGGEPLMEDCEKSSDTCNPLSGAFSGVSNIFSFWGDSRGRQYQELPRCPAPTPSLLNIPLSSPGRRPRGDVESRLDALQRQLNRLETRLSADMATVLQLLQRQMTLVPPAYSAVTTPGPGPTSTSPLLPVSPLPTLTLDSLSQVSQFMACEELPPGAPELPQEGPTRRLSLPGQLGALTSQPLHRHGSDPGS
`O=C(CSc1nc2ccccc2n1CC(=O)N1CCCC1)N1CCN(C(=O)c2ccco2)CC1`: the “hERG current change (%, negative = inhibition) at 10uM” value is -0.921%. The value for `CC1CC(OCC(O)CN2CCOCC2)CC(C)(C)C1.Cl` (centres unmarked) was 1.1%. To `CC(C)n1cc(CN2CCC(n3nccc3NC(=O)CCCc3ccccc3)CC2)cn1` belongs -26%; to `CCOC(=O)N1CCC(NC(=O)CN(c2ccc(C(C)C)cc2)S(=O)(=O)c2c(C)nn(C)c2C)CC1`, -10.3%; to `CC(C)OCC(O)CN1CCN(CC(O)COc2ccc3c(c2)OCO3)CC1` (centres unmarked), -33.3%. Consider `CCN(CC)CCOC(=O)c1cccc(Br)c1.Cl`, for which the “hERG current change (%, negative = inhibition) at 10uM” value was found to be -40.6%.

For `CC1CCN(S(=O)(=O)c2c[nH]c(=O)[nH]c2=O)CC1`, the “hERG current change (%, negative = inhibition) at 10uM” value is 6.09%. To `Cc1ccc(S(=O)(=O)NCCC(=O)Nc2cc(S(=O)(=O)N(C)C)ccc2C)cc1C` belongs -7.95%; to `c1ccc2oc(-c3[nH]ncc3CN3CCC(N4CCSCC4)CC3)cc2c1`, -61.9%; to `O=C(Cn1cnc2ccccc2c1=O)Nc1cccc(-c2nnc3n2CCCCC3)c1`, 0.387%. The value for `CN(C)c1ccnc2sc3c(=O)n(-c4ccccc4)cnc3c12` was -17.9%; that for `O=C(NCc1ccco1)/C(=C\c1cccs1)NC(=O)c1cccs1` was 6.26%; that for `CN(C)CCn1c2c(c(SCC(=O)Nc3nccs3)nc1=O)CCCC2` was -30%. The value for `COc1ccc(N2CCN(CC(O)COc3c(OC)cccc3OC)CC2)cc1.Cl` (centres unmarked) was -35.3%. Regarding `COc1cccc(CN(C)C(=O)c2ccccc2Sc2ccccc2C#N)c1`, the “hERG current change (%, negative = inhibition) at 10uM” value was -13.4%. The value for `O=C(COc1ccc(Cl)cc1)NCCSCc1cccc(Cl)c1` was -13.5%; that for `CCN(CC)CCNC(=O)c1cc2ccccc2nc1Cl` was 43.4%. To `O=C(NCC1CCCO1)c1c(O)c2cccc3c2n(c1=O)CC3` (centres unmarked) belongs 10.4%; to `Cn1nc(-c2ccc(N3CCOCC3)c(NS(=O)(=O)c3ccccc3)c2)c2ccccc2c1=O`, -15.6%; to `O=C(Nc1ccccc1)c1cccc(S(=O)(=O)Oc2ccc([N+](=O)[O-])cc2)c1`, -56.4%.

Take `Cc1ccc(CNc2nc3ccccc3n3cnnc23)cc1`: the “hERG current change (%, negative = inhibition) at 10uM” value was -6.53%. The value for `CN(C)CCNS(=O)(=O)c1ccc(N2CCN(c3ccc(F)cc3)CC2)c([N+](=O)[O-])c1` was -62.4%.

Turning to `Cc1[nH]c2ccccc2c1C(=O)C(C)OC(=O)c1ccccc1NCCO` (centres unmarked), the “hERG current change (%, negative = inhibition) at 10uM” value is 15%. To `Nc1c(N(C(=O)Nc2ccc(Cl)c(Cl)c2)C2CCCC2)c(=O)[nH]c(=O)n1Cc1ccccc1` belongs 24.7%. The value for `O=C(c1cc(-c2cccs2)nc2ccccc12)N1CCN(S(=O)(=O)c2ccccc2)CC1` was -5.65%. To `COC(=O)c1ccc(C(c2c(N)n(Cc3ccccc3)c(=O)n(C)c2=O)N2CCOCC2)cc1` (centres unmarked) belongs -57.9%; to `O=C(Nc1cc(S(=O)(=O)N2CCCCC2)ccc1N1CCCCC1)c1ccncc1`, -52.4%; to `CC(CN(C)Cc1ccccc1)OC(=O)c1cccs1.Cl` (centres unmarked), -10.5%. Take `Cc1ccc(CNc2nc(C)c(C(=O)N(C)C)s2)cc1`: the “hERG current change (%, negative = inhibition) at 10uM” value is reported as 4.98%. `CCN1C(=O)[C@H]2[C@@H](c3ccc(C)cc3)N3C(=O)N(c4ccc(C(F)(F)F)cc4)C(=O)[C@@]3(CC(C)C)[C@H]2C1=O`: the “hERG current change (%, negative = inhibition) at 10uM” value was determined as 14.6%. On to `Cc1ccc(-c2nnc(SCC(=O)N(C)C)nc2-c2ccc(C)cc2)cc1`, for which the “hERG current change (%, negative = inhibition) at 10uM” value is on record as -67.9%. The value for `COc1cc2cc(CN(Cc3cccnc3)C(=O)NCc3ccccc3)c(=O)[nH]c2cc1OC` was -12.6%; that for `O=C(c1nn(Cc2ccccc2)c(=O)c2ccccc12)N1CCN(c2ccccn2)CC1` was -66.3%. The value for `CCC(=O)c1cn(Cc2ccccc2)c2ccccc12` was -7.05%. Consider `Cc1ccc(-n2cc(CN3CCC(O)(c4ccccn4)CC3)c(-c3ccc(F)cc3)n2)cc1`, for which the “hERG current change (%, negative = inhibition) at 10uM” value is -56.7%. Take `Cc1nc2ncnn2c(C)c1CCC(=O)N1CCCCC1`: the “hERG current change (%, negative = inhibition) at 10uM” value is listed as -2.79%. To `CN(CCOc1ccccc1)C(=O)C1CCC(=O)N(CCCN2CCCC2=O)C1` (centres unmarked) belongs 27.5%; to `CCC/C=C1/CCCOC(C(=O)NCc2cc(C)n(C)n2)(C(F)(F)F)C1` (centres unmarked), 5.48%. To `Cc1ccc(-c2nc(CS(=O)CC(=O)NCCCN3CC(C)CC(C)C3)c(C)o2)cc1` (centres unmarked) belongs -19.9%.

`NS(=O)(=O)c1ccc(CCNC(=O)CN2CCN(c3ccc(F)cc3)CC2)cc1`: the “hERG current change (%, negative = inhibition) at 10uM” value is recorded as -18.7%. As for `COc1ccccc1Cn1c(=O)c2ccccc2n2c(SCc3csc(C)n3)nnc12`, the “hERG current change (%, negative = inhibition) at 10uM” value is listed as -6.34%. Regarding `CN(c1cccc2cccnc12)S(=O)(=O)c1ccccc1`, the “hERG current change (%, negative = inhibition) at 10uM” value is on record as -8.43%.

Consider `CN(C)S(=O)(=O)c1ccc(NC(=O)CN2CCC(Cc3ccccc3)CC2)cc1`, for which the “hERG current change (%, negative = inhibition) at 10uM” value is listed as -32.8%. Take `O=C(CCNC(=O)c1ccc([N+](=O)[O-])cc1)Nc1ccc(S(=O)(=O)N2CCOCC2)cc1`: the “hERG current change (%, negative = inhibition) at 10uM” value was 2.67%. To `COC(=O)C1=C(c2cc3ccccc3s2)C[C@@H]2CC[C@H]1N2C(=O)NCCNC(C)=O` belongs 2.06%. The value for `COC(=O)c1c(NC(=O)c2ccccc2F)sc2c1C(C(=O)OC)CC2` (centres unmarked) was 9.38%; that for `Cc1ccccc1C(=O)NC1CCN(CC(=O)NCc2cccs2)CC1` was 6.14%; that for `O=C(CN1CCN(C(=O)COc2cccc(F)c2)CC1)Nc1ccc(Cl)c(C(F)(F)F)c1` was -60.6%. The value for `CCOc1ccc2[nH]c3nc(SCC(=O)NC4CCCC4)nnc3c2c1` was 14.1%; that for `COC(=O)c1cc(OC)c(OC)cc1NC(=S)N1CCN(Cc2ccccc2)CC1` was 6.28%.

With `Cc1c(NC(=S)/C=C2\N(C)c3ccccc3C2(C)C)c(=O)n(-c2ccccc2)n1C`, the “hERG current change (%, negative = inhibition) at 10uM” value is 0.171%. For the compound `CCOc1nc(NCCO)nc(Nc2ccc([N+](=O)[O-])cc2)n1`, the “hERG current change (%, negative = inhibition) at 10uM” value is -9.66%. To `CCC(C)(C)NC(=O)C(c1cccnc1)N(C(=O)c1csnn1)c1ccccc1` (centres unmarked) belongs -22.7%; to `O=C(NCC1CC1)c1ccc(Oc2cc(Cl)cc(Cl)c2)o1`, -33.7%. As to `O=C(/C=C\Nc1cccc(F)c1)c1cccs1`, the “hERG current change (%, negative = inhibition) at 10uM” value came to 11.7%.

For `CCOC(=O)C1CCN(C(=O)CCc2c(C)nc3cc(-c4ccccc4)nn3c2C)CC1`, the “hERG current change (%, negative = inhibition) at 10uM” value is reported as -78.5%.

For `NS(=O)(=O)c1ccc(CCNC(=O)c2ccccc2OCc2ccc(F)cc2)cc1`, the “hERG current change (%, negative = inhibition) at 10uM” value is given as 4.16%. Regarding `O=C(c1ccco1)N1CCN(C(=O)c2cc3c(=O)oc4ccccc4c3s2)CC1`, the “hERG current change (%, negative = inhibition) at 10uM” value is given as -62.9%. In the case of `Cc1cc(NC(=O)CSc2nnc(-c3ccncc3)n2C)n(-c2ccccc2)n1`, the “hERG current change (%, negative = inhibition) at 10uM” value is reported as -21.9%. Consider `Nc1nonc1-n1nnc(C(=O)N/N=C/c2cccc(Cl)c2)c1-c1cccs1`, for which the “hERG current change (%, negative = inhibition) at 10uM” value is 3.81%. For the compound `CCN(Cc1ccncc1)Cc1ccc(OC)c(OC)c1.O=C(O)C(=O)O`, the “hERG current change (%, negative = inhibition) at 10uM” value is listed as -6.49%.

As to `c1cnc2ccc(C(c3nnnn3C3CCCCC3)N3CCN(C4CCCCC4)CC3)cc2c1` (centres unmarked), the “hERG current change (%, negative = inhibition) at 10uM” value is -78.8%. `COc1ccc(NC(=O)c2ccc(NC(=O)COC(=O)CC(NC(=O)c3ccccc3Cl)c3ccccc3)cc2)cc1` (centres unmarked): the “hERG current change (%, negative = inhibition) at 10uM” value was -2.55%. The value for `CC(C)CCNC(=O)C(c1ccncc1)N(CC1CCCO1)C(=O)Cn1nnc(-c2ccc(F)cc2)n1` (centres unmarked) was -64.8%; that for `COc1ccc(N(CC(=O)NCc2ccccc2OC)S(=O)(=O)c2ccccc2[N+](=O)[O-])c(OC)c1` was 3.17%; that for `COc1ccc(S(=O)(=O)Cc2ccc(C(=O)NC3CCCCC3)o2)cc1` was -2.17%.

As to `COc1ccccc1N1CCN(CCCNC(=O)Nc2ccccc2C)CC1`, the “hERG current change (%, negative = inhibition) at 10uM” value is listed as -33.7%. As to `Cc1ccc(SCC2=NNC(=O)C2)cc1`, the “hERG current change (%, negative = inhibition) at 10uM” value is -3.78%. For the compound `COc1cc(NC(=S)NC2CC2)c(OC)cc1Cl`, the “hERG current change (%, negative = inhibition) at 10uM” value is -1.86%. The value for `CC(=O)Nc1c(O)n(C)c2ccccc12` was 13.6%; that for `NC(=O)CC(NC(=O)Cc1cccc2ccccc12)c1ccc(NCCN2CCCCC2)c([N+](=O)[O-])c1` (centres unmarked) was 7.38%; that for `CC1=C(C#N)C(=O)N(C2CCS(=O)(=O)C2)C(=O)/C1=C\c1ccco1` (centres unmarked) was 7.81%. Regarding `CC1CCc2sc(C(=O)NC3CCN(Cc4ccccc4)CC3)cc2C1` (centres unmarked), the “hERG current change (%, negative = inhibition) at 10uM” value is on record as -54.1%.

Take `CCn1cc(CN2CCC(C(=O)Nc3cccc(-c4cccc(F)c4)c3)CC2)cn1`: the “hERG current change (%, negative = inhibition) at 10uM” value is -66.4%.

With `CCC(C)(C)n1nnnc1C(c1ccc2ncccc2c1)N1CCN(c2ccc(O)cc2)CC1` (centres unmarked), the “hERG current change (%, negative = inhibition) at 10uM” value is given as -31.7%.

On to `CCNc1ccc([N+](=O)[O-])cc1`, for which the “hERG current change (%, negative = inhibition) at 10uM” value is reported as 4.89%.

Regarding `CCOC(=O)C1CCN(C(=O)c2ccc(OC)cc2OC)CC1`, the “hERG current change (%, negative = inhibition) at 10uM” value was found to be -25.5%. For the compound `O=C(Nc1ccc(N2CCOCC2)c(Cl)c1)c1ccccc1F`, the “hERG current change (%, negative = inhibition) at 10uM” value is listed as 3.56%. The value for `CN(Cc1ccccc1)S(=O)(=O)c1ccc(Cl)c(C(=O)NCc2ccc3c(c2)OCO3)c1` was 5.48%; that for `CC(C)Cn1c(N)c(C(=O)COC(=O)c2ccc3ccccc3n2)c(=O)n(C)c1=O` was -59.9%; that for `O=c1[nH]c(=O)n(CCc2ccc(F)cc2)c(O)c1C=NCCCn1ccnc1` was -3.22%.

With `O=C(CN1C(=O)/C(=C/c2cccc(Br)c2)SC1=S)NCCCN1CCOCC1`, the “hERG current change (%, negative = inhibition) at 10uM” value is reported as 5.42%. In the case of `CCOC(=O)c1sc(NC(=O)c2ccc(C)o2)nc1C`, the “hERG current change (%, negative = inhibition) at 10uM” value is on record as -5.35%. To `O=C(NCCCN1CCOCC1)c1sc2cc([N+](=O)[O-])ccc2c1Cl` belongs -54%; to `c1ccc2c(N3CCOCC3)nc(-c3ccncc3)nc2c1`, -31.3%.

Consider `CCCC(=O)NCCc1nc2ccccc2n1CCC`, for which the “hERG current change (%, negative = inhibition) at 10uM” value is recorded as 1.27%. On to `CCn1c(SCc2nc(-c3ccccc3)no2)nnc1-c1ccco1`, for which the “hERG current change (%, negative = inhibition) at 10uM” value is given as -36.3%. The value for `COc1ccc2c(c1)cc1n2CCN2CCCN=C12.Cl` was -51.6%. To `O=C(NCc1ccco1)C1CCN(C(=O)c2cc3sccc3n2Cc2ccc(F)cc2)CC1` belongs -68.5%. To `COc1cc(C)c(NC(=S)Nc2ccc(Cl)c(Cl)c2)cc1OC` belongs 5.06%; to `O=C(Nc1ccc(C(=O)O)cc1)/C(=C\c1ccc2c(c1)OCO2)NC(=O)c1ccccc1`, 22%; to `O=c1[nH]c(CN2CCN(S(=O)(=O)c3ccc(Cl)cc3)CC2)nc2cc(Cl)ccc12`, -11.8%.
